# Compound activity from PubChem.
# GDH-TPI counter-1: GDH-TPI coupling enzyme inhibitors, primary screen, artefact control for M. tuberculosis FBA inhibitor project, biochemical, absorbance, full deck; GDH-TPI coupled enzyme counterscreen, NADH absorbance; inhibition, % at 4.8 µM; 1.2% of 360,000 active; AID 588335, 2011; in the data active = inhibition above about 30%
# Mtb BioA inh: M. tuberculosis BioA enzyme inhibitors, primary screen, biochemical, plate reader, single point, HTS | inhibition, % at 9.99 µM | purified M. tuberculosis BioA enzyme | 0.096% of 360,000 active; in the data active = inhibition above about 40%
# Vc quorum ag: inducers of Vibrio cholerae quorum light production without autoinducers, primary screen, BH1578 luxS cqsA deficient, single point. V. cholerae BH1578 lux reporter, luminescence, 6 h. activation, % at 18.7 µM. 0.16% of 350,000 active. AID 588436, 2011; in the data active = activation mostly above about 9.7%, no sharp cut-off
# Mtb FBA inh: Mtb FBA enzyme inhibitors, primary screen, biochemical, fluorescence, strain H37Rv | 2.3% of 360,000 active | inhibition, % at 1 µM | Fructose-bisphosphate aldolase (Mycobacterium tuberculosis (strain ATCC 25618 / H37Rv)), … | purified M. tuberculosis FBA, fluorescence read-out
# Target sequence (P9WQA3 whole entry, looked up): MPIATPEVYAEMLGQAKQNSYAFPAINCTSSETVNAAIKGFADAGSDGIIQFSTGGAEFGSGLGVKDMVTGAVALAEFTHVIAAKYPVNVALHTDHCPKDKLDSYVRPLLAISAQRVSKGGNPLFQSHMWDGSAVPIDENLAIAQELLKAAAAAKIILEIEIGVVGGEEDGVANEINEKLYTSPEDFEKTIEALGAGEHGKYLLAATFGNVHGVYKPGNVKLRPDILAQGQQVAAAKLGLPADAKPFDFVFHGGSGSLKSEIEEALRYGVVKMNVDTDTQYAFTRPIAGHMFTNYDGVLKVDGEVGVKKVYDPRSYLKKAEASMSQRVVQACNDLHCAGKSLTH
# Mtb FBA confirm: M. tuberculosis aldolase blockers, biochemical, fluorescence, strain H37Rv, confirmation; inhibition, % at 1 µM; purified M. tuberculosis FBA, fluorescence read-out; shares compounds with Mtb FBA inh; 78% of 5,600 active
# GDH-TPI counter-2: GDH-TPI coupling enzyme inhibitors, artefact control for M. tuberculosis FBA inhibitor project, biochemical, fluorescence, high throughput | AID 652141, 2013 | GDH-TPI coupled enzyme counterscreen | inhibition, % at 1 µM | shares compounds with Mtb FBA inh | 81% of 5,600 active; in the data active = inhibition above about 10%
# Hits are given with their value; 0 = inactive; - = not tested or not shown; + = active, no number. Only some compounds are listed: those with a hit (about 3% of all), similar ones and a draw of the others. Rule as the data show it, unless noted: active = inhibition above about 27%; inactive = the rest.
SMILES,GDH-TPI counter-1,Mtb BioA inh,Vc quorum ag,Mtb FBA inh,Mtb FBA confirm,GDH-TPI counter-2
N#Cc1ccc2ccn(CC(=O)NC3CCCCCC3)c2c1,0,0,0,0,-,-
O=C(Cc1ccncc1)NCC[C@@H]1CC[C@@H](NC(=O)C2CCOCC2)[C@@H](CO)O1,-,0,-,-,-,-
O=C(O)C(=O)/C(=C\c1cccc(Cl)c1)c1ccc2ccccc2n1,0,0,0,79,+,+
COCC1OC(OC(C)C(O)c2cnc3nc(N)[nH]c(=O)c3n2)C(O)C(OC)C1O (stereo unspecified),0,0,0,103.4,92.4,66.0
COC(=O)c1c(NC(=O)C2C3CCC(O3)C2C(=O)O)sc2c1CCCCCC2 (stereo unspecified),0,-,0,61,95,78
COc1ccc(-c2nn(-c3ccccc3)cc2N)cc1,0,-,0,93,+,+
Cc1ccc(-c2nc3ncccc3o2)cc1NC(=O)Cc1ccc(Cl)cc1,0,0,0,0,-,-
C[C@H](CO)N1C[C@H](C)[C@@H](CN(C)CC2CCOCC2)Oc2ncc(C#Cc3ccncc3)cc2C1=O,-,0,-,-,-,-
CC(C)CNC(=S)N(CCCO)Cc1cc2cc3c(cc2[nH]c1=O)OCO3,0,0,0,33.3,148.2,97.8
CN(C)CCCNC(=O)C[C@H]1C[C@H](C(=O)N2CCCCC2)[C@@]2(C)c3[nH]c4cc(-c5ccco5)ccc4c3CCN2C1=O,0,0,0,33.8,40.6,34.4
CCOC(=O)C1=C(C)OC(N)=C(C#N)C1c1cc2c(cc1[N+](=O)[O-])OCO2 (stereo unspecified),0,-,0,32.8,42.1,26.2
CCSc1n[nH]c2nc3c(c(=O)n12)C1(CCCC1)Cc1ccccc1-3,0,0,0,28.3,0,0
C=CCSc1nc2ccccc2c(=O)n1Cc1ccccc1,0,-,0,0,-,-
Clc1ccc(/C=C\c2nccc3c2[nH]c2ccccc23)cc1,0,-,0,54,55,41
Cc1[nH]n2c(=O)cc(-c3ccc([N+](=O)[O-])cc3)nc2c1-c1ccccc1,0,0,0,0,-,-
O=C1OCCN1C(=O)[C@H]1[C@H](c2ccc([N+](=O)[O-])cc2)C(c2cccc(Cl)c2)=NN1c1ccc(Br)cc1,0,0,0,0,-,-
C[C@H](CO)N1C[C@H](C)[C@H](CN(C)Cc2cccc(C(F)(F)F)c2)Oc2ncc(C#Cc3ccccc3)cc2C1=O,-,0,-,-,-,-
COc1cc(C#Cc2c(-c3ccccc3)n(C)c3ccccc23)cc(OC)c1,0,0,0,38,0,0
COc1ccc(S(=O)(=O)Nc2ccc3c(c2)C(=O)N([C@@H](C)CO)C[C@@H](C)[C@@H](CN(C)Cc2ccc4c(c2)OCO4)OCCCC[C@H](C)O3)cc1,-,0,-,-,-,-
Cc1noc(C)c1S(=O)(=O)Nc1ccc2c(c1)CC(=O)N([C@@H](C)CO)C[C@@H](C)[C@H](CN(C)Cc1ccc(C(=O)Nc3ccccc3N)cc1)O2,-,0,-,-,-,-
CCCOC(=O)C1=C(C)NC2=C(C(=O)CC(C)(C)C2)C1c1cccnc1 (stereo unspecified),0,-,0,36,+,+
Cc1ccc2[nH]c(=O)c3cc(C(=O)N4CCN(C(=O)c5ccco5)CC4)sc3c2c1,0,0,0,0,-,-
COc1cc2c3nnc(-c4ccccc4)c-3cn(Cc3ccc(F)cc3)c2cc1OC,0,-,0,31.8,127.3,93.6
COc1ccc2oc(C(=O)OCC(=O)N(C)C3CCS(=O)(=O)C3)c(C)c2c1 (stereo unspecified),0,0,0,45.4,72.9,52.9
C=CCN(C(=O)COc1ccccc1)c1nnc(-c2ccncc2)s1,0,0,0,41,95,70
SMILES,GDH-TPI counter-1,Mtb BioA inh,Vc quorum ag,Mtb FBA inh,Mtb FBA confirm,GDH-TPI counter-2
COc1ccc(CNC(=O)C[C@H]2CC[C@@H](NS(=O)(=O)c3cccc(OC)c3)[C@@H](CO)O2)cc1,-,0,-,-,-,-
O=c1[nH]c(SCc2ccccc2F)nc2ccccc12,0,-,0,0,-,-
CC1CCN(C(=O)c2cc3c(=O)n4ccccc4nc3s2)CC1,0,0,0,87,132,100
C=CCn1cc(-c2ccccc2)cc(C#N)c1=O,0,0,0,73,0,0
COc1ccc(C#Cc2ccc3c(c2)O[C@H](CN(C)S(=O)(=O)c2ccccc2F)[C@@H](C)CN([C@@H](C)CO)S3(=O)=O)cc1,-,0,-,-,-,-
Cc1ccc(S(=O)(=O)N[C@@H]2C=C[C@H](CC(=O)NCCc3ccncc3)O[C@H]2CO)cc1,-,0,-,-,-,-
C[C@@H](NC(=O)C[C@H]1C[C@@H]2c3cc(NC(=O)C4CCOCC4)ccc3O[C@@H]2[C@@H](CO)O1)c1ccccc1,-,0,-,-,-,-
CCOCCCN(Cc1ccco1)C(=O)c1cc2c(=O)[nH]c3ccc(C)cc3c2s1,0,0,0,32,0,0
CC(=O)Nc1cnc(-c2cccc(C(=O)N3CCOCC3)c2)cn1,0,0,0,0,-,-
O=C(c1cccnc1)N1C[C@H]2[C@@H](c3ccccc31)[C@H](CO)N2C(=O)Nc1ccccc1F,-,0,-,-,-,-
Cc1ccc(NS(=O)(=O)Cc2ccccc2)nc1,0,-,0,60,171,142
C[C@@H](NC(=O)C[C@@H]1C=C[C@H](NC(=O)C2CCC2)[C@@H](CO)O1)c1ccccc1,-,0,-,-,-,-
CC(C)(C)c1ccc(C2=CC(c3ccccc3)n3ncnc3N2)cc1 (stereo unspecified),0,0,0,0,-,-
COc1ccc(CNc2oc(-c3ccccc3)nc2C#N)cc1,0,0,0,92,95,73
O=C(CN1CCCC1)Nc1ccc(-c2nc3cc(NC(=O)CN4CCCC4)ccc3o2)cc1,0,0,0,107,30,24
COc1ccc(-c2ccc(S(=O)(=O)N3CCOCC3)cc2)cc1,0,-,0,44,75,48
COc1ccc(-c2nc(C(N)=O)c3[nH]c(=O)n(-c4cccc(C)c4)c3n2)c(OC)c1,0,0,0,0,-,-
COC(=O)c1cc(COc2ccc3c(c2)oc(=O)c2ccccc23)c(C)o1,0,0,0,32,107,81
Cc1[nH]n2c(=O)cc(C(C)(C)C)nc2c1-c1ccccc1,0,0,0,50,0,0
CCN1CCN(CC(O)COc2ccc3c(C)cc(=O)oc3c2)CC1 (stereo unspecified),0,-,0,53,+,+
Cn1c(/C=N/O)nc2ccccc21,0,-,0,52.4,0,10.5
O=C1NC(=S)N/C1=C\c1cccnc1,0,0,0,0,-,-
COc1ccc(NC(=O)N(C)C[C@H]2Oc3ncc(C#C[C@H](C)O)cc3C(=O)N([C@@H](C)CO)C[C@H]2C)cc1,-,0,-,-,-,-
